Compound activity deposited in PubChem BioAssay by National Center for Advancing Translational Sciences (NCATS).
In the library only some 3.3% were active in any assay of this set; here they are far more common.
Hsp90 Hop PPI – qHTS Assay for Disrupters of an Hsp90 Co-Chaperone Interaction; Potency, µM (series often up to 57 µM), for the others: at the highest dose activity change, negative = inhibition; AlphaScreen TPR2A-His6 binding biotin-Hsp90 C-terminal peptide; Hsp90 C-terminal peptide / TPR2A (Hop) interaction, human; AID 595, 2007; 71,000 compounds, 0.44% hits; active = well fitted curve in either direction with a large enough effect; inconclusive = small, poorly fitted or top-dose-only effect, or another doubt; note: potency is the fitted concentration of half-maximal effect; % is set by controls: 0 for no effect and ±100 for the full control effect
BRCT inh green – qHTS Assay for Inhibitors of BRCT-Phosphoprotein Interaction (Green Fluorophore). 75,000 compounds, 0.05% hits. Potency, µM (top dose mostly 76.9 µM), inactives show at the top dose activity change, negative = inhibition, hits mostly inhibitors. AID 875, 2007. Breast cancer type 1 susceptibility protein (Homo sapiens), P38398. BRCA1 BRCT-phosphopeptide binding, green fluorescence polarization;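 note: potency is the fitted concentration of half-maximal effect; plate controls were peptide without protein for full effect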
Target sequence (P38398 whole entry, looked up): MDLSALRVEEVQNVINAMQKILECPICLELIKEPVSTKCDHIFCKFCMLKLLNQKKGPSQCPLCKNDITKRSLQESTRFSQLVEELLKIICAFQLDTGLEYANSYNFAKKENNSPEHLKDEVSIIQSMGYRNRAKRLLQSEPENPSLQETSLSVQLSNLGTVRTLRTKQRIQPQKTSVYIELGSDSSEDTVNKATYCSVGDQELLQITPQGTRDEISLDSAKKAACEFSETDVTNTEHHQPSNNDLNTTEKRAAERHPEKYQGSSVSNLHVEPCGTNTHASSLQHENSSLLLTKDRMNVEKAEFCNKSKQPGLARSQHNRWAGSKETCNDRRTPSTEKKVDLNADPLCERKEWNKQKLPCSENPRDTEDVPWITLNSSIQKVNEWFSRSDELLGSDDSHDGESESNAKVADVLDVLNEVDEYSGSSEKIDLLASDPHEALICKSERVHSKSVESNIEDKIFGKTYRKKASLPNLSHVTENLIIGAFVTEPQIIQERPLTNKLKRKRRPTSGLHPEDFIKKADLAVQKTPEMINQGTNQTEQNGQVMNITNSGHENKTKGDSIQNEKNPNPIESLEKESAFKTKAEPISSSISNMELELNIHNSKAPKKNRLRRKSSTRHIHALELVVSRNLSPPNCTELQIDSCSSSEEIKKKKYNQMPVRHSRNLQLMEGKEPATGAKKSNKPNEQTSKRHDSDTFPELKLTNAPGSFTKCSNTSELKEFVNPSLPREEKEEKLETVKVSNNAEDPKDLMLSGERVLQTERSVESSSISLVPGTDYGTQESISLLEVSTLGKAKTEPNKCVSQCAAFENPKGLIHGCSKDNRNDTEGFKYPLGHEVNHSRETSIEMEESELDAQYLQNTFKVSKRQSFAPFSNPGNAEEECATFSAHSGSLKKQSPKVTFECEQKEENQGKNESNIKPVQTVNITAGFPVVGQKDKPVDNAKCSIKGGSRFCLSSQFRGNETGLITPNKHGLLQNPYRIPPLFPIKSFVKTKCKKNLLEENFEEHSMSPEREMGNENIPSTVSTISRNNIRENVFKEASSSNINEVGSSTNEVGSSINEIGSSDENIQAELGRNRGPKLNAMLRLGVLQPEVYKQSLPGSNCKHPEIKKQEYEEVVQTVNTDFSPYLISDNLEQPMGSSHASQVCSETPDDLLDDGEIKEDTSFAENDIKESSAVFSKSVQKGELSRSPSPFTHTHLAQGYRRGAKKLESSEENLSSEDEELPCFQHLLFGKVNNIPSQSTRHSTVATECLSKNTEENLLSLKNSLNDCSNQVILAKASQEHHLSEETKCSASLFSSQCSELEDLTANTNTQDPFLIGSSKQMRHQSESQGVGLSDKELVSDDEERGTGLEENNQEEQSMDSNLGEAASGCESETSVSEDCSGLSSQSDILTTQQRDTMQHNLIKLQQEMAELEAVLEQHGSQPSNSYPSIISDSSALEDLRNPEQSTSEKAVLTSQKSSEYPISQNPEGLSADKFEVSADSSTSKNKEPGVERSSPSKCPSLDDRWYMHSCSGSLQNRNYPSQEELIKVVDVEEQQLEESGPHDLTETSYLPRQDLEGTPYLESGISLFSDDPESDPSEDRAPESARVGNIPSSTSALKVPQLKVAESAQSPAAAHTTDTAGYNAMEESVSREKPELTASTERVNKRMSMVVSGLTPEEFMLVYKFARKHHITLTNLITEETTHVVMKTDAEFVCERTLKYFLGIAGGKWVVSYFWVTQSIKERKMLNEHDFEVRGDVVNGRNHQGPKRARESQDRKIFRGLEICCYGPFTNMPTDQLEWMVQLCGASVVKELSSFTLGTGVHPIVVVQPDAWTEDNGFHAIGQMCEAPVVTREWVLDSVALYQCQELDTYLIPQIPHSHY
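Compounds were incubated for 12 min at room temperature with a complex of 100 nM fluorescein-tagged pBACH1 decapeptide and 250 nM His-tagged BRCT protein. Buffer was phosphate pH 7.3 with EDTA, DTT and Tween 20. Disruption of binding lowers the polarization signal.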
HEK293 cAMP cs – qHTS Assay for Agonists of the Thyroid Stimulating Hormone Receptor: Activators of Intracellular cAMP Concentrations in Parental HEK 293. parental HEK293 CNG cAMP sensor, membrane potential fluorescence. Potency, µM (top dose mostly 57.1 µM), inactives show top-dose activation, hits mostly activators. 73,000 compounds, 2.5% hits. AID 938, 2007; note: potency is the fitted concentration of half-maximal effect; % of control where 0% means no effect; nearly all actives have a fitted effect of over 55% in size
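Parental HEK 293 cells stably expressing a cAMP-gated CNG channel were loaded with membrane potential dye containing 100 uM RO 20-1724 for 60 min. Compound added for 30 min; depolarization read as fluorescence intensity at 590 nm.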
BRCT inh red – qHTS Assay for Inhibitors of BRCT-Phosphoprotein Interaction (Red Fluorophore). Breast cancer type 1 susceptibility protein (Homo sapiens), P38398. BRCT-phosphopeptide binding, red fluorescence polarization. AID 892, 2007. Potency, µM (titrated, usually from 76.9 µM), for inactives: top-dose activity change, negative = inhibition, actives largely listed as inhibitors. 75,000 compounds, 0.03% hits; note: % is set by controls: 0 for no effect and ±100 for the full control effect
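Rhodamine-labelled pBACH1 10-mer (100 nM) bound to BRCT domain (100 nM) at pH 7.3; compounds incubated 12 min room temperature, polarization read. Free peptide defines full inhibition; unlabelled decapeptide titrated as control.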
TsaE inh – qHTS Assay for Inhibitors of YjeE; tRNA threonylcarbamoyladenosine biosynthesis protein TsaE (Escherichia coli (strain …; purified YjeE enzyme, qHTS inhibition assay; Potency, µM; 71,000 compounds, 0.05% hits; AID 605, 2007
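Purified YjeE (10 uM) with BODIPY Texas Red-labeled ADP probe (2 uM); compounds pin-transferred, 15 min at room temperature. Binding inhibition read as decreased fluorescence polarization; ADP titration as control.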
TSHR ag – qHTS Assay for Agonists of the Thyroid Stimulating Hormone Receptor | Thyrotropin receptor (Homo sapiens), P16473 | HEK293-CNG-TSHR cells (CNG channel as cAMP sensor), membrane potential dye, cAMP | Potency, µM (top dose mostly 57.1 µM), without a hit: top-dose activation, most hits filed as activators | 73,000 compounds, 0.48% hits | AID 926, 2007; active = well fitted activation curve with a large enough effect in the main read-out, with a control signal flat, not every such curve was filed as active; inconclusive = small, poorly fitted or top-dose-only effect, or a change in a side signal; inactive = no such curve, though single readings can be large or run the other way; % of control where 0% means no effect;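 note: the control signal comes from parental cells without the receptor; potency is the fitted concentration of half-maximal effect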
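HEK 293 cells stably expressing TSHR and a modified CNG channel, with CNG-only parental cells as counterscreen, were preloaded 60 min at room temperature with membrane potential dye containing 100 uM RO 20-1724. Compound exposure was 30 min, and depolarization was read as fluorescence at 590 nm.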
* marks the source's active call; other numbers are inactive results; i = inactive; ? = inconclusive; nt = not tested or not shown; [ ] = remark or other dose. Unless noted, calls come from the whole dose curve; as a rule, active = well fitted curve in the direction sought with a large enough effect; inconclusive = small, poorly fitted or top-dose-only effect, or another doubt; inactive = no such curve, though single readings can be large; an effect the other way counts as inactive or inconclusive.

SMILES	Hsp90 Hop PPI	BRCT inh green	HEK293 cAMP cs	BRCT inh red	TsaE inh	TSHR ag
C[C@H]1CN(S(=O)(=O)c2cccc3cnccc23)CCN1	-1.8%	-1.7%	-16.5%	-1.5%	i	2.9%
COc1ccc(OC)c(CCNC(=O)CS(=O)(=O)Cc2nc(-c3ccccc3C)oc2C)c1	-5.8%	0.1%	15.8µM*	0.2%	i	?
CSc1nnc2c3ccccc3n(CCc3ccccc3)c2n1	2.8%[11 µM]	1.7%	3.98µM*	0.2%	i	?
CCOC(=O)N1CCN(CC(=O)Nc2c(C(=O)OC)[nH]c3ccc(Cl)cc23)CC1	-1.7%	-0.9%	15.1%	0.0%	i	7.8%
CCCC[C@@H]1C[C@H]1C(NC(=O)c1ccccc1)c1ccccc1C(F)(F)F (some centres not stated)	3.7%	4.2%	?	0.5%	i	?
Cc1cccc(-c2nnc3sc(-c4ccccc4C)nn23)c1	0.3%	3.1%	31.6µM*	-0.4%	i	?
COc1ccc2[nH]c(C(=O)c3ccccc3)cc2c1	7.1%	-1.3%	7.94µM*	-0.4%	i	?
CN(C)c1ccc(-c2nccc(NCc3cccs3)n2)cc1	-17.9%	-4.2%	3.5%	-1.4%	i	25.1%
Cc1ccccc1-c1nc(CS(=O)(=O)CC(=O)NCc2ccccc2)c(C)o1	-1.1%	-0.8%	26.6%	0.3%	i	15.8µM*
CCN(CC)c1ccc2c(c1)oc(=O)c1c(Cl)cc(=O)oc12	3.8%	101.1%	-4.6%	1.4%	i	-4.5%
Fc1ccc(-c2nn3c(C4COc5ccccc5O4)nnc3s2)cc1 (configuration not stated)	0.8%	4.2%	?	-0.9%	i	?
O=C1[C@@H]2[C@@H](C(=O)N1c1ccc(OCc3ccccc3)cc1)[C@@H]1c3ccccc3[C@@H]2[n+]2ccccc21	-0.2%[11 µM]	-2.1%[15.4 µM]	4.9%[11.4 µM]	1.1%[15.4 µM]	i	-0.6%[11.4 µM]
CC1CCc2c(nc3ncnn3c2N2CCN(c3ccccc3)CC2)C1 (configuration not stated)	-5.6%	0.6%	25.1µM*	0.0%	i	?
Cc1ccc(N(C(=O)Cn2nnc(-c3ccc(C)o3)n2)C(C(=O)NC2CCCC2)c2ccco2)cc1 (configuration not stated)	-1.7%	-0.6%	25.1%	-0.1%	i	15.7%
CCC(=O)Nc1nonc1-c1nc2ccccc2n1Cc1ccccc1	?	-3.5%	20µM*	-0.8%	i	?
CN(C)Cc1ccccc1-c1ccc2ncnc(N3CCOCC3)c2c1	1.5%	-0.9%	3.8%	0.5%	i	5.5%
Cc1ccc2c(c1)N(CC(=O)c1cccc(Cl)c1)C(=O)C(C)O2 (configuration not stated)	3.5%	-0.8%	20µM*	-1.5%	i	?
